According to the supplement of paper PMC4894684:
Counter-ions that a name gives are not always drawn. ± gives the standard deviation of the averaged measurements.

What follows are compounds tested on Toxoplasma gondii RH (in HFF) (assay: parasite growth relative to the screen mean (all compounds = 100%); higher = less inhibition of parasite growth). Conditions: 5 µM; 72 h; oxygen 21 %.
Outline: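 Confluent human foreskin fibroblasts in 96-well plates received library compounds by pin transfer at 5 µM final, taken from 10 mM DMSO stocks. Within 2 h the cells were infected with RH β-Gal–GFP Toxoplasma at MOI 1:5 and cultured 72 h at 21% O2. A CPRG β-Gal assay read against in-plate standard curves gave parasite number, and growth is stated relative to the screen mean, where all compounds = 100%, averaged across two screens.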
For `Cc1cc(C)c(S(=O)(=O)Nc2cccc(C(F)(F)F)c2)c(C)c1`, the parasite growth was 169 ± 30%. For `CCCCCCCCCCCCCCCC(=O)O[C@H](CC(=O)O)C[N+](C)(C)C` (racemic) [(±)-Palmitoylcarnitine chloride], the parasite growth was 108 ± 22%. `CCCOc1ccc(Br)cc1-c1cc(-c2ccc(Cl)cc2)[nH]c1-c1ccncc1` showed a parasite growth of 37 ± 9%. `Cc1cc(C(=O)O)sc1C(N)C(=O)O` (centres undefined) was tested, and the parasite growth was 126 ± 5.2%. In the case of `COc1ccc(OC)c2c(=S)c3ccccc3[nH]c12`, the parasite growth is reported as 171 ± 20%. In the case of `Cc1ccc(NC2=CC(=O)c3sc(C)nc3C2=O)cc1` [Ryuvidine], the parasite growth is reported as < 0%. With `O=c1cc(-c2ccc(O)cc2)oc2cc(O)cc(O)c12` [Apigenin] the parasite growth was 102 ± 21%. With `O=c1cc(N2CCOCC2)oc2c(-c3ccccc3)cccc12` the parasite growth was 129 ± 26%. `[O-][S+](c1ccccc1)c1ccc2nnnn2n1` (centres undefined) gave a parasite growth of 111.89 ± 0.016%. Compound `COC(=O)c1c(C)[nH]c(C)c1C(=O)c1ccccc1Cc1ccccc1` has a parasite growth of 116 ± 37%. In the case of `C[C@H](NC[C@H](O)CP(=O)(O)Cc1ccccc1)c1ccc(Cl)c(Cl)c1`, the parasite growth is reported as 108.5 ± 0.57%. Compound `O=C(O)Cc1ccc(OCCNC[C@H](O)c2ccccc2)cc1` [ZD 2079 hydrochloride] has a parasite growth of 119 ± 12%. With `O=C1Nc2ccc(I)cc2/C1=C/c1cc(Br)c(O)c(Br)c1` the parasite growth was 114 ± 18%. Compound `CCCN(CC1CC1)c1nc(C)nc(Nc2c(Cl)cc(Cl)cc2Cl)c1Cl` has a parasite growth of 116 ± 14%. For `CCCCC[C@H](O)/C=C/[C@H]1[C@H](O)CC(=O)[C@@H]1CCCCCCC(=O)O` [Alprostadil], the parasite growth was 140 ± 6%. In the case of `CS(=O)(=O)CCNCc1nc(-c2ccc3ncnc(Nc4ccc(OCc5cccc(F)c5)c(Cl)c4)c3c2)cs1`, the parasite growth is reported as 63.4 ± 19%. `Cc1nc2c(c(=O)[nH]1)CSCC2` was tested, and the parasite growth was 122 ± 32%. With `Cc1cc(C(C)(C)C)c(O)c(C)c1CC1=NCCN1` [Oxymetazoline hydrochloride] the parasite growth was 196 ± 16%. `CC1CCN=C(N)S1` (centres undefined) [AMT hydrochloride] gave a parasite growth of 70.6 ± 8.5%. Work on `CC[C@@H]1C(=O)OC[C@@H]1Cc1cncn1C` [Pilocarpine hydrochloride] yielded a parasite growth of 76.5 ± 19%. `Cc1ccc(=O)n(-c2ccccc2)c1` [Pirfenidone] showed a parasite growth of 128 ± 11%. For `CC(C)SC(=N)N` [S-Isopropylisothiourea hydrobromide], the parasite growth was 97.1 ± 3.1%. For `COC(=O)[C@@H]1[C@H]2C[C@H]3c4[nH]c5ccccc5c4CCN3C[C@@H]2CC[C@@H]1O` [Yohimbine hydrochloride], the parasite growth was 184 ± 33%. `O=C(NCCCCN1CCN(c2cccc(Cl)c2Cl)CC1)c1ccc2c(c1)Cc1ccccc1-2` was tested, and the parasite growth was 92.71 ± 0.75%. `N[C@@H](CC(=O)Nc1ccc(Oc2cc(F)c(F)cc2Br)cc1)C(=O)O` was tested, and the parasite growth was 149.3 ± 0.68%. With `O/N=C/c1ccc(-c2ccc(O)c(F)c2)c(Cl)c1O` the parasite growth was < 0%. `NCCCCCc1c[nH]cn1` [Impentamine dihydrobromide] gave a parasite growth of 132 ± 7.9%. Compound `CCCCCCN(CCCCCC)C(=O)Cc1c(-c2ccc(F)cc2)[nH]c2ccccc12` has a parasite growth of 151 ± 28%. For `CCN(CC)CCOC(=O)c1cc(Cl)c(N)cc1OC` [SDZ 205-557 hydrochloride], the parasite growth was 105 ± 6.7%. `CC(C)[N+]1(C)[C@@H]2CC[C@H]1C[C@@H](OC(=O)C(CO)c1ccccc1)C2` (some centres undefined) [Ipratropium bromide] was tested, and the parasite growth was 76.1 ± 21%. `CCC1(c2ccccc2)C(=O)NCNC1=O` [Primidone] showed a parasite growth of 113 ± 18%. For `COc1cc(NC(=O)c2ccccn2)ccc1Cl`, the parasite growth was 91.2 ± 30%. For `O=C(O)COc1cccc(-c2ocnc2-c2nc(-c3ccccc3)c(-c3ccccc3)o2)c1`, the parasite growth was 62.8 ± 28%. For `CC(C)NCC(O)c1ccc2ccccc2c1` (centres undefined) [Pronethalol hydrochloride], the parasite growth was 117 ± 28%. Compound `CC(=O)NNC(=O)N1Cc2ccccc2Oc2ccc(Cl)cc21` has a parasite growth of 136 ± 40%. Work on `CC(C)C1C2CCC(C2)C1N` (centres undefined) yielded a parasite growth of 118 ± 6.6%. Work on `O=C1C(SCCO)=C(SCCO)C(=O)c2ccccc21` yielded a parasite growth of 180 ± 14%. `O=C1OC(OC(=O)c2cccnc2Nc2cccc(C(F)(F)F)c2)c2ccccc21` (centres undefined) [Talniflumate] was tested, and the parasite growth was 113 ± 28%. For `CCc1ccc(OCc2ccccc2C(=O)Nc2ccc3nc(C)cc(N)c3c2)cc1`, the parasite growth was < 0%.
